Screens as filed in PubChem BioAssay.
Compounds with a hit are over-represented: about 10% of the library has one in this group of screens.
GLA spleen mod = qHTS Assay for Inhibitors and Activators of Human alpha-Galactosidase From Spleen Homogenate; Alpha-galactosidase A (Homo sapiens), P06280; human spleen homogenate, 4MU-alpha-Gal fluorescence, 40 min; Potency, µM (top dose mostly 80 µM), without a hit: top-dose activity change, negative = inhibition, usual class: inhibitors; 0.008% of 240,000 active; AID 2107, 2009;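 further: potency means the concentration at half of the fitted maximal effect; 0% = enzyme with vehicle and -100% = no enzyme basal signal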
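Spleen homogenate 1 ug + cpd (titration) + 4-MU-alpha-D-galactopyranoside 1 mM; 37C 40 min; 50 mM citrate/phosphate pH 5.0, 0.01% Tween-20; stop pH 10; fluorescence 365/440; AC50 via Hill.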
GLA inh pH 4.5 = qHTS Assay for Inhibitors of Human alpha-Galactosidase at pH 4.5; AID 1467, 2008; Alpha-galactosidase A (Homo sapiens), P06280; 230,000 tested, under 10 active; purified enzyme, 4-MU-alpha-Gal fluorescence, pH 4.5; activity change, negative = inhibition, % at 105 µM;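 further: 0% = full activity with enzyme and -100% = basal without enzyme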
HPGD inh = qHTS Assay for Inhibitors of HPGD (15-Hydroxyprostaglandin Dehydrogenase). 15-hydroxyprostaglandin dehydrogenase [NAD(+)] (Homo sapiens), P15428. purified HPGD, NADH fluorescence kinetic, PGE2 substrate. Potency, µM, without a hit: at the highest dose activity change, negative = inhibition, most hits filed as inhibitors. 4.3% of 150,000 active. AID 894, 2007; active means well fitted inhibition curve with a large enough effect, not every such curve was filed as active; inconclusive means small, poorly fitted or top-dose-only effect, or another doubt; inactive means no such curve, though single readings can be large or run the other way; further: potency means the concentration at half of the fitted maximal effect
Target sequence (P15428 whole entry, looked up): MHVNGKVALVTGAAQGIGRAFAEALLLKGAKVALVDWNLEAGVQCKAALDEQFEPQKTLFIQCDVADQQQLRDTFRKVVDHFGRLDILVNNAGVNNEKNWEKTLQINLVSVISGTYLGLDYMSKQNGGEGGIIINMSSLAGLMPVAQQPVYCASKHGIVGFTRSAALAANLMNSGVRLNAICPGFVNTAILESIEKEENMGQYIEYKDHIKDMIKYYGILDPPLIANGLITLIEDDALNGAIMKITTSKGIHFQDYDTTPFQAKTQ
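NADH formation kinetics: reaction with 30 uM PGE2 and 1 mM NAD+ (final), 20 nM enzyme, Tris-HCl pH 8 with Tween 20, after 15 min compound preincubation at room temperature. Fluorescence change, last versus first of five reads.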
ALOX12 inhib = qHTS Assay for Inhibitors of 12-hLO (12-human lipoxygenase) | AID 1452, 2008 | purified 12-hLO, xylenol orange hydroperoxide absorbance | Polyunsaturated fatty acid lipoxygenase ALOX12 (Homo sapiens), P18054 | 0.12% of 150,000 active | Potency, µM (titrated, usually from 57.1 µM), for inactives: at the top dose activity change, negative = inhibition, actives largely listed as inhibitors; further: potency means the concentration at half of the fitted maximal effect; nearly all actives have a fitted effect of over 55% in size
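Purified human 12hLO (150 nM), preincubated 15 min with compound, then 40 uM arachidonic acid for 30 min, room temperature, Hepes pH 7.0 with 0.01% Triton X-100. Hydroperoxide detected by ferrous iron/xylenol orange; 573/405 nm absorbance ratio gives reaction progress.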
PNC assembly inh = High Content Assay for Compounds that inhibit the Assembly of the Perinucleolar Compartment | 3.1% of 140,000 active | PC3M PTB-GFP, PNC prevalence imaging, 16 h; hits give low values | activity change (PNC), negative = inhibition, % at 10 µM | AID 2417, 2010;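 active means readout at or below -70, meaning at least 70% loss of cells showing the perinucleolar compartment, a nuclear body marking cancer cells; inconclusive means readout between -30 and a set limit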;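 further: plate controls were DMSO wells for no effect and camptothecin positive control wells for full effect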
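Compounds are pinned in duplicate onto adhered PC3M cells stably expressing GFP-tagged PTB and incubated 16 h at 37 C. Cells are then fixed, nuclei stained with Hoechst, and PNC-positive cells counted.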
ALDH1A1 block = qHTS Assay for Inhibitors of Aldehyde Dehydrogenase 1 (ALDH1A1). Purified ALDH1A1, NADH fluorescence, propionaldehyde substrate. Potency, µM (top dose mostly 75.3 µM), for inactives: at the top dose activity, negative = inhibition, most hits filed as inhibitors. 7.3% of 220,000 active; active means well fitted inhibition curve with a large enough effect, not every such curve was filed as active; inconclusive means small, poorly fitted or top-dose-only effect, or another doubt; inactive means no such curve, though single readings can be large or run the other way;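 further: potency means the concentration at half of the fitted maximal effect; plate controls were no enzyme wells and a reference inhibitor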
* hit, by the source's call; ? = inconclusive; nt = not tested or not shown; [ ] = another dose, or the depositor's remark. Unless noted, the call rests on the fitted dose curve; in most records, active means well fitted curve in the direction sought with a large enough effect; inconclusive means small, poorly fitted or top-dose-only effect, or another doubt; inactive means no such curve, though single readings can be large; an effect the other way counts as inactive or inconclusive. Unless noted, on the % scale 0 is the no-effect control and ±100 the full control effect.

SMILES	GLA spleen mod	GLA inh pH 4.5	HPGD inh	ALOX12 inhib	PNC assembly inh	ALDH1A1 block
CO[C@H]1C=CO[C@@]2(C)Oc3c(C)c(O)c4c(O)c(c(C=NN5CCN(C)CC5)c(O)c4c3C2=O)NC(=O)C(C)=CC=C[C@H](C)[C@H](O)[C@@H](C)[C@@H](O)[C@@H](C)[C@H](OC(C)=O)[C@@H]1C	-19%	-3	25µM*	-27%	-115*	?
C/C(=N/Nc1nc(-c2ccc(Cl)cc2)cs1)c1cccs1	7%	5	-13%	-8%	?	16µM*
CN1CCN(CCCc2c3c(cc4c2CCC4)CCC3)CC1	-16%	-11	-12%	7%	-5	-3%
C(=N\N(c1ccccc1)c1ccccc1)/c1ccc(N2CCOCC2)s1	0%	-3	-11%	-25%	-22	?
CCCN1C(=O)SC(CC(=O)Nc2ccccc2)C1=O (stereo not drawn)	9%	-11	-3%	-4%	38	20µM*
COc1ccc(CN(C(=S)Nc2ccccc2)C2CC(=O)N(c3ccccc3)C2=O)cc1 (stereo not drawn)	-6%	0	-8%	3%	16	-13%
CSc1ncc(Cl)c(C(=O)C(C#N)c2nc3c(C)cc(C)cc3c(=O)[nH]2)n1 (stereo not drawn)	-12%	2	25µM*	3%	-95*	-10%
Cc1cc(C=O)c(C)n1-c1ccc2c(c1)OCO2	2%	6	nt	nt	nt	1.4µM*
Cn1c(N)c(N2CCCCC2)c(=O)n(CC(=O)Nc2ccc(Cl)c(Cl)c2)c1=O	-2%	-4	-2%	-3%	-16	4%
S=c1[nH]nc(-c2cccnc2)n1/N=C/C=C/c1ccccc1	3%	10	13µM*	-2%	?	-16%
O=[N+]([O-])c1cccc(N/N=C/c2cc([N+](=O)[O-])ccc2O)c1	-2%	-11	nt	nt	nt	3%
COc1ccc(Oc2ncc3ncc(=O)n(Cc4ccc(F)cc4)c3n2)cc1	-13%	nt	32µM*	-12%	nt	?
COCCCNC(=O)CC(C)c1ccccc1 (stereo not drawn)	7%	-1	16µM*	3%	-3	21%
Cc1cccc([C@H]2[C@@H]3C=CCC[C@@H]3C(=O)N2Cc2ccccc2)c1	-16%[119 µM]	-20	-17%	-5%[0.00818 µM]	nt	28µM*
COc1ccc(N2CCSC2C(=O)NN)cc1 (stereo not drawn)	-1%	4	-15%	4%	15	3.2µM*
O=S(=O)(CCOc1ccccc1)c1nc2ccccc2[nH]1	3%	-1	-16%	-6%	25	6.3µM*
COc1cc(-c2nnc(SCc3c(F)cccc3Cl)o2)cc(OC)c1OC	1%	-4	?	2%	?	4.5µM*
COc1cccc(OC)c1NC(=O)CN1CCC(NC(=O)c2cccc(F)c2)CC1	0%	-4	-13%	3%	?	40µM*
CCOc1ccccc1Nc1nc(-c2sc(C)nc2C)cs1	1%	-3	nt	nt	nt	20µM*
COC(=O)c1ccc(-c2n[nH]c(=O)c3ccccc23)cc1	1%	5	-15%	-3%	?	3%
COc1cc(NCCCCCCCN)c2ncccc2c1	5%	0	-12%	24%	?	3.5µM*
CCCCNC(=O)c1ccc(Cc2nc3ccccc3[nH]2)cc1	nt	nt	-5%	4%	nt	-3%
CN(C)S(=O)(=O)c1ccc(-c2csc(N/N=C/c3ccc(O)cc3)n2)cc1	9%	-16	nt	nt	nt	nt
CCCCCCC#CC1C=CC(OC(C)=O)C(COC(C)=O)O1 (stereo not drawn)	17%[17.5 µM]	nt	nt	nt	nt	3.2µM*
CCN(CC)S(=O)(=O)c1ccc(C(=O)OCC(=O)Nc2sc3c(c2C#N)CCCCC3)cc1	2%	-5	-22%	0%	29	?
COc1ccc([C@@H]2CC(=O)c3c(O)cc(O[C@@H]4O[C@H](CO[C@@H]5O[C@@H](C)[C@H](O)[C@@H](O)[C@H]5O)[C@@H](O)[C@H](O)[C@H]4O)cc3O2)cc1	-2%	nt	nt	nt	nt	nt
COc1cccc([C@@H]2Oc3ccc(OC)cc3C[C@H]2OC(=O)Nc2ccc(OC(F)F)cc2)c1	5%	-10	-14%	nt	nt	-5%
